Results: PubChem BioAssay AID1159580 (chemical genetic matrix, 2015)
The whole screen tested about 5,500 compounds, of which about 2,000 (36%) were called active. Roughly 18% stayed inconclusive and do not appear here. No stated cut-off is given here; in the data, active means normalized growth mostly below about 0.91 (no sharp cut-off); inconclusive means no clear call, values can overlap the other calls; inactive means mostly above about 0.92. Some of the results follow.

Assay: chemical genetic growth profiling, strain panel (AID 1159580);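 further: tested at 20 µM; growth read once vehicle control cultures reached saturation at 30 °C; 1 = growth at the plate median or of vehicle wells; lower values mean less growth of the strain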
Conditions: S. cerevisiae deletion strains, growth OD

Measured: normalized growth

CC(=O)NBr
inactive: locus YAL013W, strain DEP1, hits give low values 1.02 | locus YAL040C, strain CLN3, hits give low values 0.995 | locus YDR363W, strain ESC2, hits give low values 1.01 | locus YER002W, strain NOP16, hits give low values 1.01 | locus YGR078C, strain PAC10, hits give low values 1.01 | locus YMR263W, strain SAP30, hits give low values 1 | locus YNL128W, strain TEP1, hits give low values 1.01 | locus YNL175C, strain NOP13, hits give low values 1.01 | locus YNL197C, strain WHI3, hits give low values 0.997 | locus YNL224C, strain SQS1, hits give low values 1.01 | locus YOR083W, strain WHI5 (second series), hits give low values 1.01 | locus YPL055C, strain LGE1, hits give low values 0.999
